Laboratory results published in ChEMBL document CHEMBL3988442, “University of Dundee, Small-Polar-MMV Screening Library” (2021).
Screen size: about 48,000 compounds; about 13,000 (27%) showed an effect of 50% or more. This is one part of the list.

test system: Wolbachia pipientis; experiment: Anti-Wolbachia Cell-Based Screen; assay type: functional; design: scale not given: in the data most compounds retested in dose-response had high values; settings: 5 µM

SMILES | Percent Effect [%]
COc1cccc(C(=O)N2C[C@@H](C(=O)O)[C@H](c3ccccc3C)C2)c1 | -3.21
CN1CCCC1c1ccc(C(=O)Nc2c3c(nn2C)CCC3)s1 (stereo not drawn) | 105.6
O=C(CN1CCc2ccccc2C1)NCc1ccco1 | -0.1453
C[S+]([O-])c1nncn1CC(=O)c1ccc2c(c1)CCC2 (stereo not drawn) | -5.964
CC(=O)N1CC(=O)N(c2ccccc2)CC12CCN(Cc1ccsc1)C2 (stereo not drawn) | -2.634
COCCN1C(=O)CC[C@]12CC[C@@H](NCc1ccc(OC)cc1)CC2 | -14.96
Cn1cccc1C(=O)NCc1cn2c(n1)CN(c1ncccn1)CC2 | -46.58
CCS(=O)(=O)c1ccc2oc([C@H]3CCN(CC4CCCCC4)C3)nc2c1 | -4.53
COCCn1cnc2ccc(NC(=O)C3CC3)cc2c1=O | 108.4
c1cc(C[C@H]2[C@H](N3CCOCC3)CCN2Cc2ccoc2)ccn1 | 0.9808
Cc1ccoc1C(=O)N1CC(C(=O)NCC2CC2)C2(CCOCC2)C1 (stereo not drawn) | -3.998
COc1ccc(CNC[C@H]2COCc3nc4cc(F)ccc4n32)cc1 | -1.545
CCC(Cn1ccnc1)n1cnc2c(C)csc2c1=O (stereo not drawn) | 163.7
Cc1n[nH]cc1CNC(=O)CCCc1cccs1 | -6.834
CNc1nc(C(=O)N2CCN(c3ccc(Cl)c(Cl)c3)CC2)cs1 | 91.42
Cn1cc(CN2CCCn3cnc(COCC4CC4)c3C2)cn1 | -7.099
CCC(OC)C(=O)NCc1cc2n(n1)CCCN(C1CCCCC1)C2 (stereo not drawn) | 113.3
c1ccc(-c2nnc3sc(CCN4CCCCCC4)nn23)cc1 | 117.6
Cn1nccc1NCc1cc2cc(F)ccc2o1 | 98.61
O=C(c1ccc(-c2nc[nH]n2)cc1)N1CCOC(C(F)(F)F)C1 (stereo not drawn) | 16.44
N#Cc1cccnc1OC1CCN(C(=O)NCc2ccccc2)CC1 | 7.798
CCc1cc(=O)[nH]c2nnc(SCC(=O)NC(C)C)n12 | 9.216
O=C(CN1CCOC1=O)N1CCC2(CCc3ccccc32)CC1 | -4.229
N#CCCN(CCC#N)C(=O)COC1CCCCC1 | -15.39
Cc1cc(C)n(CC2CCCCN2CC(=O)Nc2nncs2)n1 (stereo not drawn) | -4.796

SMILES | Percent Effect [%]
CC(=O)NCc1nc(CC(C)C)nn1-c1cccc(C)c1 | -6.896
O=C(O)C(F)(F)F.c1cc(CN2C[C@H](OCC3CCOCC3)[C@H]3COC[C@H]32)cs1 | 93.96
CCN(CC)CCNC(=O)c1nn(CC)cc1Cl | 13.81
Cc1nn(C)c2ncnc(N(C)CC3CCN(CC(C)C)C3)c12 (stereo not drawn) | -20.38
CN(CCc1ccccc1)C(=O)CN1C(=O)OC[C@@H]1c1ccccc1 | -12.26
CCc1nc(CCNC(=O)NC2CC2)sc1C | 2.732
Fc1cccc2c1CCC2NCc1ccc(N2CCOCC2)cc1 (stereo not drawn) | 19.23
Cc1cc(CN(C)C(=O)NC2CCN(S(C)(=O)=O)CC2)no1 | -12.59
Cc1ccc(NC(C)C(=O)NCc2cccs2)cc1Cl (stereo not drawn) | -17.21
CCC(=O)Nc1cc(Br)cn(C)c1=O | 3.06
Cl.Cn1ccnc1N1CCN(C(=O)Cc2ccc(F)cc2)CC1 | 9.363
CN1CCCN(S(C)(=O)=O)c2cc(F)ccc21 | -11.53
O=C1CCNC(=O)N1CC(=O)N1CCC1c1ccc(F)cc1 (stereo not drawn) | 13.18
CCOC(=O)C1CN(S(=O)(=O)C2CC2)Cc2ncn(CC)c21 (stereo not drawn) | -2.058
CN(C)[C@@H]1CCN(c2ncc(F)cn2)[C@H]1Cc1cccnc1.O=C(O)C(F)(F)F.O=C(O)C(F)(F)F | -4.235
CCCN1CCC(NCc2ccncc2)CC1 | 12.05
CCC1CN(C(=O)c2ccc(O)c(C)c2)CCN1C(C)C (stereo not drawn) | -1.675
CN(Cc1ncc(-c2ccccc2)o1)CC1CCCN1c1cccnn1 (stereo not drawn) | 1.26
CCN(CC(F)(F)F)C(=O)C1CCCN(Cc2ccno2)C1 (stereo not drawn) | -5.798
CN1CC2(CCCCN2C(=O)c2ccsc2)CC1=O (stereo not drawn) | 106.9
CC(C)COc1cncc(NCc2nnc3ccccn23)n1 | -11.09
O=C(Cn1cc(I)cn1)N1CCCC1 | 17.91
CN(C)C(=O)[C@@]12CCO[C@@H]1CCN(Cc1ccc3c(c1)OCO3)C2.O=C(O)C(F)(F)F | 104.9
CC(C)CNC(=O)c1cccc(Oc2ccc3nncn3n2)c1 | 96.36
CCN(CC)C(=O)c1c(Cl)cnn1CC | 102.5

SMILES | Percent Effect [%]
COc1ccc(C(C)N2CCC(NS(C)(=O)=O)CC2)cc1Cl (stereo not drawn) | -1.711
CCc1cnc(CNc2ccc(C(=O)N3CCCC(C)C3)cc2C)o1 (stereo not drawn) | 0.007999
CCN1CCC2(CC1)CC(NC(=O)N(C)C)c1cc(C)ccc12.O=C(O)C(F)(F)F (stereo not drawn) | -13.82
COc1ccc(-c2noc([C@@H]3C[C@@H](O)CN3C3CCOCC3)n2)cc1 | 13.77
Cc1cc(NC(=O)CN(C)C2CCCN(c3cccnn3)C2)on1 (stereo not drawn) | 99.52
Fc1ccc(CN2CCCC2Cn2cncn2)c2ncccc12 (stereo not drawn) | 11.89
CC(NCc1cccc(C#N)c1)c1ccccn1.Cl (stereo not drawn) | -10.04
O=C1NC(c2ccccc2)=N[C@@]12CC[C@@H]1CN(Cc3nccs3)C[C@@H]12 | -1.68
CN1CC[C@H](N(C)Cc2ccccc2)C[C@H](O)C1 | 67.42
CCn1cc(CN2CCC(NS(C)(=O)=O)CC2)cc1C#N | -7.298
O=C(O)C(F)(F)F.O=S(=O)(c1ccccc1)N1C[C@@H]2COC[C@]2(CN2CCOCC2)C1 | 14.04
Cc1nc(CCNC(=O)C2CC(=O)N(C(C)C)C2)sc1C (stereo not drawn) | -29.36
O=C(O)CC(O)(CC(=O)O)C(=O)O.O[C@]1(c2ccccn2)CC[C@@H]2CN(Cc3cccc4ncccc34)C[C@@H]21 | -10.13
Cc1ccc(NC(=O)N2CCC3(CCC(C(=O)N(C)C)O3)CC2)cc1 (stereo not drawn) | 103.6
CCc1noc(CC)c1CNC(=O)Nc1ccc2[nH]nnc2c1 | 5.627
O=C(O)C(F)(F)F.O=C(c1ccc(F)cc1)N1C[C@@H]2OCCN(c3ncccn3)[C@@H]2C1 | -10.32
CN(CCc1nc(-c2cccc(Cl)c2)no1)CCn1cccn1 | 14.68
CN1CCN(C(=O)CCc2cccnc2)c2ccc(F)cc21 | -6.701
Cc1cc(CCC(=O)NCc2ncc[nH]2)ccc1Br | 105.6
O=C(C1CCCN(c2nc3ccccc3cc2CO)C1)N1CCCC1 (stereo not drawn) | 10.01
O=C1CN(c2ccc(CNC(=O)c3cccnc3O)cc2F)CCN1 | -18.4
CN(C)CC(=O)NC1CC(C)(C)Cc2nc(C(C)(C)C)ncc21 (stereo not drawn) | 106.4
O=C(N1CCCCC1)N1CCN(c2ccc(Cl)nn2)C(=O)C1 | 123
Cc1noc2nc(C3CCN(CC4CCCCC4)CC3)cc(C(F)F)c12.Cl | 130.1
COCCNc1nc(C)nc2c1CCN(C[C@H]1CC[C@@H](N)CC1)CC2 | 85.9

SMILES | Percent Effect [%]
Cc1noc(C)c1CN1CCC2(CCN(Cc3cccc(F)c3)CC2)C1.O=C(O)C(F)(F)F.O=C(O)C(F)(F)F | 108.5
CC(=O)N(C)c1nc(CN2CCN(Cc3nccn3C)CC2)cs1 | -41.34
O=C(Nc1ccc(OCc2cccc(F)c2)c(F)c1)C1COCCO1 (stereo not drawn) | -24.38
Cc1ccc(CN2C(=O)CC[C@]23CC[C@@H](NCC2CCOC2)CC3)cc1.O=C(O)C(F)(F)F (stereo partly drawn) | -23.04
O=C(NCCNc1ccccn1)NC1CCOC2(CCCCC2)C1 (stereo not drawn) | -19.85
Cc1cc(CN2C[C@H]3CCC[C@@]3(COCC(=O)N3CCCC3)C2)no1 | -8.943
CCC1=N[C@@]2(CC[C@@H]3CN(Cc4ccccc4F)C[C@@H]32)C(=O)N1.O=C(O)C(F)(F)F | -10.48
COc1ccc(C(=O)NCC(c2cccn2C)N2CCCC2)c(OC)c1 (stereo not drawn) | 6.724
COc1ccc(COCC(O)CNC(=O)c2cc(C)cc(C)c2)cc1 (stereo not drawn) | 13.74
CCn1cc(-c2cc(C(F)F)n3nc(CCC(=O)O)nc3n2)cn1 | 98.47
CC(C)N1CC[C@H](c2nc3ccc(C(F)(F)F)cc3[nH]2)C1 | -4.029
Cc1nn(C)c2nc(NC(C)c3n[nH]c(=O)[nH]3)sc12 (stereo not drawn) | 96.4
CCNC(=O)C1CCN(c2cc(-c3ccccc3)nc3ccnn23)C1 (stereo not drawn) | 11.77
O=C(O)C(F)(F)F.c1ccc(N2CCOC3(CCCN(c4ncccn4)C3)C2)nc1 (stereo not drawn) | 84.77
Cc1ccc(C(O)CNC(=O)c2cccnc2O)cc1 (stereo not drawn) | -65.97
CC(=O)Nc1nc(C(=O)Nc2ccc(N3CCCCC3)nc2)cs1 | 7.498
Cc1cnn(CCC(=O)N2CCOC(c3nc(C(C)(C)C)n[nH]3)C2)c1 (stereo not drawn) | 0.508
CN1CCN(Cc2cnc3n2CCN(C(=O)c2ccoc2)C3)CC1 | 1.07
CCOC(=O)C1CCN(C(=O)CN2CCCC2Cc2ccccc2)CC1 (stereo not drawn) | -0.766
COCC(=O)Nc1ccc(C)cc1-c1nc(C2CC2)no1 | 104.3
CCN1CCC(CC(=O)N2CCCCC2CCn2cccn2)CC1 (stereo not drawn) | 1.727
Nc1ccc(C(=O)N2CCCC(c3nccn3Cc3cscn3)C2)cn1 (stereo not drawn) | -28.34
Cc1csc(CNC(=O)NCC(O)c2ccccc2)n1 (stereo not drawn) | 14.77
